Test results: PubChem BioAssay AID1645855 (Buhrlage Lab, Dana-Farber Cancer Institute and Novartis …, 2021)
Among all 47,000 compounds or so, about 3,100 (6.6%) were called active. Cut-off read from the data, not from the text of the source: active = inhibition above about 30%; inactive = the rest. Only a selection was taken, and actives are over-represented in it overall.

Molecular target: Ubiquitin carboxyl-terminal hydrolase 17-like protein 5 (Homo sapiens) (UniProt A8MUK1)
Assay: inhibitors of human USP17 deubiquitinase (AID 1645855)
Details: purified USP17, Ub-rhodamine cleavage fluorescence, 3 h; at 50 µM; active compounds read high

Ubiquitin carboxyl-terminal hydrolase 17-like protein 5 (Homo sapiens), sequence (A8MUK1 whole entry, looked up): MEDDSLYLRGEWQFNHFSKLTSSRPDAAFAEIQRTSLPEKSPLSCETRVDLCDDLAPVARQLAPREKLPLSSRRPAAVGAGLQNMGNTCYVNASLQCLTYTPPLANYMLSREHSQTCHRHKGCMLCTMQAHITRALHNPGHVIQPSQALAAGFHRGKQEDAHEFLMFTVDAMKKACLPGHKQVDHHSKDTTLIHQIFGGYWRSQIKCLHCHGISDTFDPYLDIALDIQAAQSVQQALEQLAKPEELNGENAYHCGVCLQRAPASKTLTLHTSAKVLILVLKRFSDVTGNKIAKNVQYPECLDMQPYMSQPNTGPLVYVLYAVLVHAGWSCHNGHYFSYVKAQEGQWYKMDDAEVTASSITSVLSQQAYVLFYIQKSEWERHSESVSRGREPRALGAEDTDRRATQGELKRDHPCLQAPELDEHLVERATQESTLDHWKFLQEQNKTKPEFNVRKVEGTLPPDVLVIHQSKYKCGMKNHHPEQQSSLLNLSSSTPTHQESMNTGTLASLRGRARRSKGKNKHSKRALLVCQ

Row | Compound | inhibition
1 | COc1cnc(-c2ccccn2)nc1Sc1ccc(Cl)cc1Cl | -0.938% (inactive)
2 | CC1=NS(=O)(=O)N(Cc2ccccc2)C=C1C(=O)Nc1cc(F)ccc1F | -4.7% (inactive)
3 | CC(C)c1nnc(NC(=O)C2CC(=O)N(CCc3ccc(F)cc3)C2)s1 (configuration not stated) | 5.74% (inactive)
4 | CCN1CCN(c2nc(F)c3c(c2F)S(=O)(=O)CCN3CC2CCCO2)CC1 (configuration not stated) | 16.6% (inactive)
5 | Cc1cc(N)nc2c1c(C)nn2-c1ncc(C(F)(F)F)cc1Cl | -15.8% (inactive)
6 | O=C(NCCc1ccccc1)c1cc2c(s1)CS(=O)(=O)C2 | 6.74% (inactive)
7 | N#Cc1ccc(OCC(=O)Nc2ccccc2N2CCCCC2)cc1 | 8.45% (inactive)
8 | COCCN1C[C@@]23CN(C(=O)NCc4ccccc4)C[C@@H](C[C@@H]2S1(=O)=O)O3 | 12.1% (inactive)
9 | CCOC(=O)c1c(NC(=O)CNc2cc(C)ccc2C)sc(Cc2ccc3c(c2)OCO3)c1C | 5.67% (inactive)
10 | COc1cccc(NC(=O)N2C[C@H]3CN(C(C)C)CC[C@H]32)c1 | -122% (inactive)
11 | Cc1cc(NC2CCCCC2)n2ncc(-c3ccc(Cl)cc3)c2n1 | -4.39% (inactive)
12 | CCCCN(c1ccccc1)S(=O)(=O)c1cccc(C(=O)OCC(=O)NCc2ccc3c(c2)OCO3)c1 | 38% (active)
13 | CN(CC(=O)Nc1ccc(F)cc1Cl)Cc1ccc2c(c1)OCO2 | -5.43% (inactive)
14 | CCc1nc(=O)c2ccccc2n1C1=CCN(Cc2cn(C)nc2C)CC1 | 4.86% (inactive)
15 | COc1cccc(NC(=O)Cn2c(C)cc(C)c2-c2nc(C(C)C)no2)c1 | -2.06% (inactive)
16 | O=C(Nc1ccc(Cl)cc1F)c1cc(-c2ccccn2)n[nH]1 | 83.2% (active)
17 | O=CN1c2ccccc2NC(=O)CC1c1ccccc1 (configuration not stated) | -3.98% (inactive)
18 | CCc1nc(SCC(=O)Nc2cc(Cl)ccc2Cl)c2oc3ccccc3c2n1 | 20.6% (inactive)
19 | COc1cccc(C(=O)N2CCC(c3nc4ccncc4n3C)C2)c1 (configuration not stated) | 10% (inactive)
20 | Cn1cc(-c2nc(C(=O)Nc3ccc(F)cc3)cs2)c2cccnc21 | 59.4% (active)
21 | Cc1ccc(NS(=O)(=O)c2cc(C(=O)NCc3cccnc3)ccc2Cl)cc1 | 6.21% (inactive)
22 | Cc1c(Cc2ccccc2)sc(NC(=O)c2cccnc2)c1C(N)=O | 10.7% (inactive)

Row | Compound | inhibition
23 | CN1CCCN(c2nc(-c3cccnc3)nc3ccccc23)CC1 | -19% (inactive)
24 | CSc1nc2c(c(Nc3ccc(C(C)=O)cc3)n1)CCC2 | 61% (active)
25 | COc1ccccc1NC(=O)c1cccc(S(=O)(=O)N2CCc3ccccc32)c1 | -7.94% (inactive)
26 | COc1cc(Cn2cnc3c([nH]c4ccc(Br)cc43)c2=O)cc(OC)c1 | 26% (inactive)
27 | COc1cccc(N2CCN(C(=O)CCC3=NS(=O)(=O)c4ccc(C)cc4N3)CC2)c1 | -26.5% (inactive)
28 | O=C(CN1CC(=O)c2ccccc2S1(=O)=O)Nc1ccccc1 | -5.61% (inactive)
29 | Cc1ccc(CNC(=O)CC(c2ccccc2)c2ccccc2)cc1 | 24.3% (inactive)
30 | COc1ccc(-c2noc(CNC(=O)CCc3ccccc3)n2)cc1OC | 8.5% (inactive)
31 | COc1ccc(-c2nc3c(c(=O)c4ccccc4n3C)c(=O)n2CCc2ccc(OC)c(OC)c2)cc1 | 7.74% (inactive)
32 | COc1cc(OC)cc(C(=O)Nc2cccc(CCc3nc4ccc(C)cc4[nH]3)c2)c1 | 30.4% (active)
33 | Cn1c(CCN2CCCC2)nc2cc(NS(=O)(=O)c3ccccc3)ccc21 | 60.7% (active)
34 | O=C(Nc1nnc(-c2cccc([N+](=O)[O-])c2)o1)C1CCN(S(=O)(=O)c2ccc3c(c2)CCC3)CC1 | 73.8% (active)
35 | Cc1nn(-c2ccccc2)c(C)c1S(=O)(=O)N1CCN(c2ccccn2)CC1 | -17.2% (inactive)
36 | Cc1ccc(Cn2c(C(=O)O)c(CNC(C)CCc3ccccc3)c3ccccc32)cc1 (configuration not stated) | -1.67% (inactive)
37 | C[C@H](NC(=O)Cc1ccc(Cl)cc1)C(=O)N1CCC2(CC1)NCCc1[nH]cnc12 | 9.11% (inactive)
38 | Cc1ccc(C)c(N2CCN(C(=O)CCC(=O)Nc3ccc4nc(N5CCN(C)CC5)cc(C)c4c3)CC2)c1 | -11.5% (inactive)
39 | CCC1(c2ccccc2)NC(=O)N(CC(=O)Nc2ccc(C)c([N+](=O)[O-])c2)C1=O (configuration not stated) | -6.64% (inactive)
40 | CC(Oc1ccc2c3c(c(=O)oc2c1)CCC3)C(=O)NCC(=O)N1CC[C@@]2(O)CCCC[C@H]2C1 (some centres not stated) | 10.3% (inactive)
41 | N#Cc1ccc(NC(=O)Nc2cccn(Cc3ccccc3F)c2=O)cc1 | 93.3% (active)
42 | CCCC(=O)Nc1nc2ccc(CCC(=O)NCc3ccc(F)cc3)cc2s1 | 65.3% (active)
43 | CCc1ccc(C(=O)Cn2c(N3CCOCC3)nc3ccccc32)cc1 | -2.13% (inactive)
44 | Cc1ccc(-c2cc(C(F)F)n3ncc(C(=O)NCC(C)C)c3n2)cc1 | 36.6% (active)

Row | Compound | inhibition
45 | CCOc1ccccc1NC(=O)Nc1cc(-c2nc3ccccc3o2)ccc1OC | 57.1% (active)
46 | C[C@]12C(=O)N(c3cccc(C(=O)NCCN4CCOCC4)c3)C(=O)N1CCc1c2[nH]c2ccccc12 | -24.6% (inactive)
47 | Cc1ccc(S(=O)(=O)CC(=O)Nc2sc(C)c(C)c2C(N)=O)cc1 | -27.2% (inactive)
48 | Cc1noc(C)c1CN1C[C@H](OCc2ccccn2)[C@H]2OCCC[C@H]21 | -5.79% (inactive)
49 | Cc1noc2nc(C3CC3)cc(C(=O)Nc3nc4ccccc4s3)c12 | -4.21% (inactive)
50 | Cc1nn(-c2cccc(F)c2)c2c1C(C(=O)c1cc3ccccc3o1)CC(=O)N2 (configuration not stated) | 2.88% (inactive)
51 | CCN1CCN(S(=O)(=O)c2ccc3c(c2)CC(C)N3C(=O)C2CC2)CC1 (configuration not stated) | 2.74% (inactive)
52 | O=C(COc1cccc2ccc(N3CCC(Cc4ccccc4)CC3)nc12)NCc1ccc(F)cc1 | 35.1% (active)
53 | COC(=O)c1ccc(NC(=O)CSc2nnc(C(C)Oc3ccccc3)n2C)cc1 (configuration not stated) | 5.22% (inactive)
54 | O=C(COc1ccccc1)NCCc1nc2ccccc2[nH]1 | 18.3% (inactive)
55 | CN1CC2(COc3ccccc31)CN(S(=O)(=O)c1ccc3c(c1)OCO3)CCO2 (configuration not stated) | -2.79% (inactive)
56 | CSc1cccc(NC(=O)CC(=O)Nc2ccc3nc4n(c(=O)c3c2)CCCCC4)c1 | 34.4% (active)
57 | COc1cccc(C(=O)N2CCN(c3nc(-c4ccc(Cl)cc4)no3)CC2)c1OC | 8.11% (inactive)
58 | Cc1cccc(NS(=O)(=O)c2ccc3nnc(C)n3c2)c1 | 4.3% (inactive)
59 | COc1ccc(CNC(=O)c2[nH]nc3c2CCc2ccccc2-3)cc1 | 67.3% (active)
60 | C\C=C(/C=C(C)/C=C(C)/C=C/C=C(\C)C(=O)[C@]12O[C@H]1[C@@](O)(CCO)NC2=O)C(=O)OC | -48.6% (inactive)
61 | COc1ccc(NC(=O)c2ccnc(Nc3ccc(OC)cc3)c2)cc1 | 68.7% (active)
62 | COc1ccccc1C(=O)Nc1cccc(Oc2ccccc2)c1 | 12.6% (inactive)
63 | COc1cccc(N2CCN(C(=O)Nc3ccc4c(c3)NC(=O)CO4)CC2)c1 | 45% (active)
64 | CC(C)C(=O)Nc1nc2ccc(CCC(=O)Nc3ccc(F)cc3)cc2s1 | 43.6% (active)
65 | COc1ccc(NS(=O)(=O)c2cc(NC(=O)COc3ccccc3F)ccc2OC)cc1 | 6.42% (inactive)
66 | O=C(CC(NCc1cccnc1)C(=O)O)Nc1ccccc1 (configuration not stated) | 6.61% (inactive)

Row | Compound | inhibition
67 | Cc1ccc(NS(=O)(=O)c2cc3n(c2)CCCNC3=O)c(F)c1 | -11.3% (inactive)
68 | C=C1CCC2[C@](C)(CCC[C@]2(C)C(=O)OC)[C@H]1CCc1ccoc1CNCC(=O)O (some centres not stated) | 28% (inactive)
69 | O=C(NCC1CC1)[C@H]1C[C@@H]2CN(S(=O)(=O)c3ccccc3)C[C@H]1O2 | -13.7% (inactive)
70 | Cc1c(CC(=O)NCC(=O)O)c(=O)oc2c(C)c(O)ccc12 | -3.52% (inactive)
71 | Cc1ccccc1NC(=O)CSc1nnc(C2CC2)n1Cc1ccccc1 | -1.39% (inactive)
72 | Cc1nc(CCN2CCN(Cc3ccccc3)CCC2=O)no1 | 9.08% (inactive)
73 | O=C(Cn1c(=O)n(Cc2ccc3c(c2)OCO3)c(=O)c2cccnc21)Nc1ccc(F)cc1 | 14.6% (inactive)
74 | Cc1c(CN2CCOC(c3cncc(-c4ccccc4F)n3)C2)cnn1C (configuration not stated) | -0.212% (inactive)
75 | O=S(Cc1cc(Sc2ccccc2)nc(-c2ccccn2)n1)c1ccc(Cl)cc1 (configuration not stated) | -9.57% (inactive)
76 | CC(=O)N[C@@]12CN(C)CC[C@@H]1[C@@H](c1ccccc1)N(CC(=O)Nc1ccc(F)cc1)C2 | -2.8% (inactive)
77 | COc1ccc(C(=O)NCC(=O)Nc2nc3ccccc3[nH]2)c(C)c1 | 46.9% (active)
78 | CN(Cc1cccnc1)Cc1ccc(N2CCC(NC(=O)c3ccc4c(c3)OCO4)CC2)nc1 | -12% (inactive)
79 | CCC1(C)Cc2c(sc3nc(SCC(=O)NCCc4ccccc4)nc(N)c23)CO1 (configuration not stated) | -6.11% (inactive)
80 | Cc1ccc(-c2nnc(NC(=O)C(c3ccccc3)c3ccccc3)o2)c(C)c1 | 2.51% (inactive)
81 | O=C(Nc1cccnc1Cl)c1noc2c1COc1ccccc1-2 | 15% (inactive)
82 | CC(=O)Nc1nsc(N2CCC(C(=O)NCc3cccc(C)c3)CC2)n1 | -1.72% (inactive)
83 | Cc1cc2oc(C(=O)Nc3ccc4c(c3)NC(=O)CO4)c(C)c2cc1Cl | 11.8% (inactive)
84 | Cc1cc(C)n(-c2ccc(C(=O)Nc3ccccc3C(C)C)nn2)n1 | 29.7% (inactive)
85 | NC(=O)c1ccccc1OCC(=O)Nc1cc(Cl)ccc1Oc1ccccc1 | -1.08% (inactive)
86 | O=c1ccc(-c2nc(-c3cnccn3)no2)cn1Cc1ccccc1C(F)(F)F | 7.06% (inactive)
87 | O=C(c1sc(N2CCCCC2)nc1-c1ccccc1)c1c[nH]c2ccccc12 | -31.2% (inactive)
